Our source for the Inhibition values is ChEMBL document CHEMBL4513135, “CO-ADD screening of IQOG CSIS (Spain) compounds”.

One test has as its system Klebsiella pneumoniae. The following applies: Concentration 32 ug.mL-1; ASSAY_TEST Inhibition of Bacterial Growth; detection method Absorption (OD600); MEDIA CAMHB; plate type 384well; NBS; CORNING #3640; time 18 hr.
Another test concerns Candida albicans. The conditions noted are these: 32 ug/mL.
In a further test the test system is Cryptococcus neoformans. The conditions noted are these: Concentration 32 ug.mL-1; ASSAY_TEST Inhibition of Fungal Growth; detection method Resazurin; Absorption (OD600-OD570); plate type 384well; NBS; CORNING #3640. (Alamar Blue is a resazurin reagent that responds to reducing activity.)

SMILES strings stand for the structures. Potency and affinity values are given separately.

By Inhibition is commonly meant the relative decrease from the control value, in per cent.

As to `Cl.ClCCCN1CCCC1`, the Inhibition with Klebsiella pneumoniae is 2.47%; with Candida albicans, 8.26%; with Cryptococcus neoformans, -0.84%.

As for `C#CCNc1nc(NCCCCC2CCN(Cc3ccccc3)CC2)c(C#N)cc1C#N`, the results for the Inhibition in the test with Klebsiella pneumoniae, in the test on Candida albicans and in the test with Cryptococcus neoformans were -10.59%, 4.43% and -10.91%, respectively.

As for `O=C(N[C@H]1CC[C@@H](Br)[C@@H](Br)C1)C(F)(F)F`, the figures for the Inhibition in the test on Klebsiella pneumoniae, in the test on Candida albicans and in the test on Cryptococcus neoformans were 11.37%, 9.4% and -47.65%, respectively.

With `Cc1cc(Br)cc(C)c1NC=C(C#N)C#N`, the Inhibition in the test on Klebsiella pneumoniae was -18.28%; in the test on Candida albicans, 1.62%; with Cryptococcus neoformans, -6.77%.

Turning to `N#Cc1cc(C#N)c(N2CCCCC2)nc1Cl`, the Inhibition is 12.8% in the test on Klebsiella pneumoniae, 0.28% with Candida albicans and -0.7% with Cryptococcus neoformans.

As for `C/C(=N\NC(=O)c1cc2ccccc2n1Cc1ccccc1)C1CC1`, the values for the Inhibition in the test with Klebsiella pneumoniae, in the test with Candida albicans and in the test with Cryptococcus neoformans were 4.04%, 0.9% and -0.08%, respectively.

Regarding `N#Cc1cc(C#N)c(Cl)nc1N`, the Inhibition in the test on Klebsiella pneumoniae is -13.03%; with Candida albicans, 2.15%; in the test on Cryptococcus neoformans it was -5.53%.

For the compound `COc1ccc2c(c1)cc(CO)n2C`, the Inhibition in the test with Klebsiella pneumoniae is 4.36%; with Candida albicans it was 3.54%; in the test with Cryptococcus neoformans, -5.23%.

`N#CC1=C(N)Oc2c(ccc3ccccc23)C1c1ccc(Cl)c(Cl)c1` (configuration not stated): the results for the Inhibition in the test on Klebsiella pneumoniae, in the test with Candida albicans and in the test with Cryptococcus neoformans were -23.32%, 1.53% and -2.77%, respectively.
